# HSF1 inhib: HSF1 inhibition. NIH3T3-HGL HSE-luciferase, MG132-induced, luminescence 8 h; active compounds read low. activity change, negative = inhibition, % at 7.5 µM (by protocol). hit rate 0.77% among 300,000. AID 2098;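 active = more than half of replicate wells show activity change below -50%, luminescence cut by over half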;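 note: luciferase reports HSF-1 transcriptional activity via heat shock element; 0% = median of DMSO wells and -100% = zero luminescence signal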
# dFosB activator: enhances mouse delta FosB homodimer DNA binding; hit rate 0.99% among 340,000; P13346; activation, % at 25 µM; purified delta FosB, TAMRA-CDK5 oligo fluorescence polarization; percent of positive-control signal above neutral wells;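 active = mean activation above about 17%, with every replicate also reaching it, limit read from the data, passing the limit was not always enough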
# Target sequence (P13346 whole entry, looked up): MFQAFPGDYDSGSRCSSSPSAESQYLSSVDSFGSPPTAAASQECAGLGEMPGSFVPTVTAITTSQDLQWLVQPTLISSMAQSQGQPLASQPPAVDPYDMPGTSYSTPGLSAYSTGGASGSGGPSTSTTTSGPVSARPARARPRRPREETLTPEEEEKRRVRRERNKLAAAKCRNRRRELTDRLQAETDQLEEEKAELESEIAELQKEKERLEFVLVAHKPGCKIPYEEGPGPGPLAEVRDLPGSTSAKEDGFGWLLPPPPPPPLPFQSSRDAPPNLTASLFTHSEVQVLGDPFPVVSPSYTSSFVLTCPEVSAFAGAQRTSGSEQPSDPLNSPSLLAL
# Platelet DG rel: modulates dense granule release in human platelets; human platelet-rich plasma, SFLLRN dense granule ATP release, luminescence; inhibition, %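 (compounds screened at 7.5 µM in platelet-rich plasma)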; hit rate 0.22% among 300,000; AID 1663;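 active = mean replicate score, as percent of positive control, at or above 50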
# MPTP inh: blocks calcium-induced mitochondrial swelling. AID 602449. hit rate 1.4% among 360,000. isolated mouse mitochondria, Ca2+ swelling absorbance, 30 min. inhibition, % at 10 µM;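 active = inhibition of 50% or more, scaled per plate between neutral and stimulator controls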;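 note: 0% = DMSO wells given calcium and 100% = 1 mM EGTA wells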
# HSF1 activator: increases HSF-1 driven luciferase reporter signal. NIH3T3-HGL HSF-1 luciferase reporter, MG132, 8 h; 100% = twice DMSO control signal. activation, % at 9 µM. hit rate 1.7% among 300,000. AID 504408;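 active = mean replicate activation of at least 50% with a set share of replicates each reaching 50%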;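 note: 0% = median of the neutral control wells and 100% = twice that signal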
# HSP90 inh: inhibitors of HSP90 luciferase refolding in rabbit reticulocyte lysate; luciferase refolding luminescence, 3 h; inhibition, % at 5.6 µM; hit rate 0.91% among 290,000;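 active = inhibition above the screen-wide mean plus 3 SD, computed separately per campaign, cut at about 16% in these data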;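 note: 0% = DMSO wells and 100% = 60 µM geldanamycin wells; inhibitors lower the luminescence because luciferase stays unfolded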
# MPTP counter: membrane potential counter-screen of mitochondrial pore inhibitors | hit rate 78% among 5,000 | shares compounds with MPTP inh | isolated mitochondria, Rhodamine 123 fluorescence | AID 624504 | inhibition, % at 10 µM; in the data active = inhibition above about 22%;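 note: 0% = DMSO vehicle and 100% = positive control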
# MPTP abs DR: MPTP inhibition, dose response swelling confirmation. AID 651561. IC50, µM. isolated mitochondria swelling, absorbance. hit rate 58% among 780. shares compounds with MPTP inh; in the data active = IC50 below about 20 µM
# MPTP cs DR: counter-screen for mitochondrial permeability transition pore inhibitors, dose response | hit rate 49% among 780 | IC50, µM | isolated mitochondria counterscreen, fluorescence read-out | AID 651564 | shares compounds with MPTP inh; in the data active = IC50 below about 80 µM
# * hit, by the source's call; i = inactive; ? = inconclusive; · = no result given; ! = not active in a repeat. Sampled rows, rich in hits. Any-hit rate of the full collection: about 4.9%.
SMILES,HSF1 inhib,dFosB activator,Platelet DG rel,MPTP inh,HSF1 activator,HSP90 inh,MPTP counter,others
N#CC(c1ccccc1)c1ccc2c(C(F)(F)F)cc(C(F)(F)F)nc2n1 (stereo unspecified),-7,1,0,93*,5,3,70*,
COc1ccc(NC(=O)CC2C(=O)N(c3ccc(OC)cc3)C(=S)N2NC(=O)c2cccc(F)c2)cc1 (stereo unspecified),6,0,-12,2,9,-1,·,
O=C(Nc1cccc([N+](=O)[O-])c1)c1ccncc1,-1,-8,-1,-2,-12,-3,·,
O=C(Nc1cccc(Cl)c1)Nc1nccs1,16,-7,6,72*,18,1,92*,
NS(=O)(=O)c1cc2c(cc1Cl)NC(c1ccccc1OCC(=O)O)NS2(=O)=O (stereo unspecified),-9,-9,3,0,-4,4,·,
CS(=O)(=O)N(CC(=O)N1CCCC1)Cc1ccc(Cl)c(Cl)c1,5,-7,3,0,13,1,·,
FC(F)(F)c1cc(CCN2CCNC[C@@H]2Cc2ccccc2)cc(C(F)(F)F)c1,3,-26,0,92*,24,·,-22,
Nc1ccc(CSc2ccc(Cl)cc2)cc1,11,-2,2,0,20,0,·,
CCc1cc2c(SCC(=O)NC3CCCC3)ncnc2s1,·,·,·,0,·,·,·,
Cc1cc(C)cc(NC(=O)C2CCCN(c3ncccn3)C2)c1 (stereo unspecified),-5,2,-2,0,3,-4,·,
O=C(CCSc1ccccc1Cl)Nc1cccc([N+](=O)[O-])c1,23,-3,4,89*,31,-3,84*,
O=C(/C=C/c1ccc(Cl)cc1Cl)NCCSCc1ccccc1,-1,-7,7,92*,-2,0,82*,
CCOC(=O)CC1(NC(=O)C2CCC(=O)N(CCc3ccc(OC)cc3)C2)CCCCC1 (stereo unspecified),1,2,4,2,1,1,·,
Cc1cc(C)n(-c2ccccc2C#N)n1,-5,3,8,2,-15,4,·,
Cc1ccc2c(cnn2C(=O)CCC(=O)NC2CCCCC2)c1,-9,-8,9,1,-15,-3,·,
Cc1ccccc1CN(CC(=O)Nc1cccc([N+](=O)[O-])c1)S(=O)(=O)c1ccc(Cl)cc1,21,-7,-2,89*,28,6,80*,
O=C(Nc1ccccc1)Nc1nnc(CSCc2ccccc2Cl)s1,5,?,-1,90*,13,1,92*,
CC1CCC(NC(=O)c2cccc(S(=O)(=O)N3CCN(c4ccccc4)CC3)c2)CC1 (stereo unspecified),6,-5,-7,76*,-4,·,18,MPTP abs DR=i;MPTP cs DR=>80
COCCNC(=O)C(c1ccc(F)cc1)N(C(=O)CCC(=O)Nc1nccs1)c1ccc(C)cc1 (stereo unspecified),5,0,4,0,4,1,·,
CCOC(=O)c1csc(NC(=O)c2ccccc2)n1,26,0,-2,1,50,-1,·,
Cc1ccc2oc(C(=O)N3CCN(c4cccc(C)n4)CC3)c(C)c2c1,22,-10,17,2,10,-2,·,
CC1=CC(=O)C=C(C)C1=NOS(=O)(=O)c1ccccc1,28,-1,4,103*,27,-1,90*,
O=[N+]([O-])c1ccc(/C=N/Nc2nc(N3CCCCC3)nc(N3CCCCC3)n2)cc1,-11,1,-25,3,1,-6,·,
CCc1sc(C(=O)Nc2ccc3c(c2)OCO3)cc1C,·,-10,·,1,·,·,·,
COC(=O)c1ccc(/C(O)=C(\C#N)c2nc3ccccc3s2)cc1,3,-4,-1,74*,24,-5,53*,
SMILES,HSF1 inhib,dFosB activator,Platelet DG rel,MPTP inh,HSF1 activator,HSP90 inh,MPTP counter,others
COc1ccc(NC(=O)COC(=O)CNS(=O)(=O)c2ccccc2)cc1OC,8,-3,-13,120*,2,0,-3,
COc1cc(/C=C(/C#N)c2ccc(F)cc2)ccc1Oc1ccc([N+](=O)[O-])cn1,-7,-2,-1,2,-4,-3,·,
Cc1ccccc1OCCSCc1nc2ccccc2[nH]1,1,-1,3,79*,8,1,67*,
Cc1ccc(F)cc1-c1cc(C(=O)NCc2cc(C(F)(F)F)cc(C(F)(F)F)c2)[nH]n1,·,·,·,69*,·,·,101*,
O=C(c1cc(C2CCCCN2C(=O)OCCF)on1)N1CCOCC1 (stereo unspecified),·,·,·,0,·,·,·,
Cc1[nH]c(C)c(S(=O)(=O)N(Cc2ccccc2)C(C)(C)C)c1C(=O)N1CCCC1,-5,-1,-3,-2,17,-2,·,
CCO[C@H]1OC(C(N)=O)=C[C@@H](c2ccccc2)[C@@H]1CCCO,-8,-5,-1,2,-1,9,·,
O=C(CC(=O)Nc1ccc(F)cc1)Nc1ccc(F)cc1,-4,2,0,-1,26,2,·,
FC(F)(F)c1ccc(NC(=S)NCc2ccccc2)cc1,9,-3,-4,97*,15,3,95*,
Oc1ccccc1CNc1cnc2ccccc2c1,23,-4,0,71*,22,4,59*,
CCN1CCN(CCNC(=O)c2ccc3nc(-c4cccc(C)c4)c(-c4cccc(C)c4)nc3c2)CC1,4,1,5,96*,16,1,-17,
CCOc1ccc(Br)cc1/C(C)=N\NC1=NCCN1,6,-10,-35,108*,-3,6,67*,
Cc1ccc(/C=C2/SC(=S)N(c3ccc(S(=O)(=O)Nc4nccs4)cc3)C2=O)cc1,1,-19,-10,96*,7,-2,75*,
CCOc1ccccc1C=NNC(=O)c1cccc2ccccc12,-6,-2,·,-1,-6,·,·,
COc1ccc(N2CCc3c(C)nc4c(OC)cc(OC)cc4c32)c(OC)c1,-9,2,1,64*,-18,-2,72*,
Cc1cccc(S(=O)(=O)NCCC(=O)OCC(=O)Nc2ccc(C#N)cc2)c1,-3,-9,-12,-3,-6,-3,·,

# Screens as filed in PubChem.
